Assay outcomes (PubChem)
c-Myc SMM – binders of human c-Myc, primary screen, biochemical, small molecule microarray, anti-His fluorescence; Myc proto-oncogene protein (Homo sapiens), P01106; His-c-Myc binding; calls only; 17,000 tested, 1.5% active;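 active = spot fluorescence over background with P-value below 7% in all four replicate spots, showing protein binding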;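 also: score is binary with 100 for all four spots passing and 0 otherwise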
Target sequence (P01106 whole entry, looked up): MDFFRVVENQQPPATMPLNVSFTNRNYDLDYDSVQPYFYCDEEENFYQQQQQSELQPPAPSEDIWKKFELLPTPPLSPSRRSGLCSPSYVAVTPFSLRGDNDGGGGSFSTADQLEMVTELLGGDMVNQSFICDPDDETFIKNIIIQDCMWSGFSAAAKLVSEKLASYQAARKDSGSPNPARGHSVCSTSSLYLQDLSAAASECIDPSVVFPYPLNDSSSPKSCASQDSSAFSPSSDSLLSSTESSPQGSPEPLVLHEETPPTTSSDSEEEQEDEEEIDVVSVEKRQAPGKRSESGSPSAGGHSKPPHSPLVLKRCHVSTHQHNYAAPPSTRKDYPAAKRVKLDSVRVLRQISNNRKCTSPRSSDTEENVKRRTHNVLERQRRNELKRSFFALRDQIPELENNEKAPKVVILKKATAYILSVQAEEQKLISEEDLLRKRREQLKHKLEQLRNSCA
mut p53 SMM – binders of human mutant p53, primary screen, biochemical, small molecule microarray, anti-GST fluorescence; calls only; 17,000 tested, 0.4% active; AID 624136, 2012; small molecule microarray binding; mutant tumor protein p53 (GST-tagged), Homo sapiens;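 active = compounds whose four printed spots each glow above background more than chance allows, each with a p-value under 7%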
NFkB binder – binders of NF-kB p50 subunit, primary screen, biochemical, small molecule microarray, anti-His fluorescence | Nuclear factor NF-kappa-B p105 subunit (Homo sapiens), P19838 | calls only | anti-His fluorescence binding | 17,000 tested, 1.3% active;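 active = spot fluorescence over background significantly raised, with a chance value under 7% in all four replicate spots of the compound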;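 also: probe protein is his-tagged human p50 processed subunit at 1 µg/ml; raw spot fluorescence signals with no normalization applied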
STAT3 SMM – STAT3 binders, primary screen, biochemical, small molecule microarray, single point, set 2; His-STAT3 binding, anti-His fluorescence; Signal transducer and activator of transcription 3 (Homo sapiens), P40763; 17,000 tested, 0.2% active; calls only;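 active = compounds whose four printed spots each show fluorescence over background unusually high for their array block, chance value under 7%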
Active calls of the source: *; i = inactive; + = active, no number. In the library only some 2.5% were active in any assay of this set; here they are far more common.

SMILES | c-Myc SMM | mut p53 SMM | NFkB binder | STAT3 SMM
C[C@@H]1O[C@@H](O[C@H]2[C@H](O[C@H]3CC[C@@]4(C)C(CC[C@]5(C)C4C=C[C@]46OC[C@@]7(CCC(C)(C)C[C@H]74)[C@@H](O)C[C@]65C)[C@]3(C)CO)O[C@H](CO)[C@@H](O)[C@@H]2O[C@@H]2O[C@H](CO)[C@@H](O[C@@H]3O[C@@H](C)[C@H](O)[C@@H](O)[C@H]3O)[C@H](O)[C@H]2O)[C@H](O)[C@H](O)[C@H]1O (stereo partly specified) | + | i | + | i
CC(NC(=O)c1ccc(Cl)cc1)C(=O)NC(C)(C)CO (stereo unspecified) | i | i | i | i
COc1cc2occ(-c3ccc4c(c3)OCO4)c(=O)c2c(OC)c1OC | i | i | i | i
C[C@H](CO)N1C[C@H](C)[C@H](CN(C)C(=O)Nc2ccc(C(F)(F)F)cc2)OCCCC[C@H](C)Oc2ccc(NS(C)(=O)=O)cc2C1=O | i | i | i | i
C[C@@H]1CN([C@H](C)CO)C(=O)c2cc(NC(=O)c3ccncc3)ccc2O[C@@H](C)CCCCO[C@H]1CN(C)C | + | i | i | i
C[C@H](CO)N1C[C@H](C)[C@@H](CN(C)C(=O)NC2CCCCC2)Oc2c(NC(=O)NC3CCCCC3)cccc2C1=O | i | i | i | i
C[C@@H]1CCCCO[C@H](CN(C)C(=O)CCC(F)(F)F)[C@H](C)CN([C@@H](C)CO)C(=O)c2cc(NC(=O)Cc3ccccc3)ccc2O1 | + | i | + | i
O=C1O[C@@H](c2ccccc2)[C@@H](c2ccccc2)N2[C@@H](c3ccc(O)cc3)[C@]3(C(=O)Nc4ccc(C#CCCO)cc43)[C@@H](C(=O)N3CCCCCCC3)[C@H]12 | i | i | i | i
C[C@@H]1CCCCO[C@@H](CN(C)CC2CCCCC2)[C@H](C)CN([C@H](C)CO)C(=O)c2cc(NS(C)(=O)=O)ccc2O1 | i | i | + | i
C[C@@H]1CN([C@@H](C)CO)C(=O)Cc2cc(N(C)C)ccc2O[C@H]1CN(C)S(=O)(=O)c1cccs1 | + | i | i | i
CC(C)NS(=O)(=O)c1ccc(OCC(=O)N2CCOCC2)c(Cl)c1 | i | i | i | i
CC1OC(OC2C(CO)OC(OC(=O)[C@]34CCC(C)(C)CC3C3=CCC5[C@@]6(C)CC[C@H](OC7OC(C)C(OC8OCC(O)(COC9OCC(O)C(OC%10OCC(OC%11OCC(O)(CO)C%11O)C(O)C%10O)C9O)C8O)C(O)C7O)C(C)(C)C6CC[C@@]5(C)[C@]3(C)CC4)C(O)C2O)C(O)C(O)C1O (stereo partly specified) | + | i | + | i
C[C@H](CO)N1C[C@H](C)[C@H](CN(C)S(C)(=O)=O)OCCCC[C@H](C)Oc2ccc(NS(=O)(=O)c3ccccc3)cc2C1=O | i | i | + | i
COC(=O)c1cccc2nc3c(C(C)O)cccc3nc12 (stereo unspecified) | + | i | i | i
C[C@H](CO)N1C[C@H](C)[C@@H](CN(C)C(=O)Nc2cccc3ccccc23)OCCCC[C@H](C)Oc2ccc(NC(=O)c3ccncc3)cc2C1=O | + | i | + | i
C[C@@H]1CCCCO[C@H](CN(C)C(=O)c2ccccc2)[C@H](C)CN([C@@H](C)CO)C(=O)c2cc(NC(=O)Nc3ccc(F)cc3)ccc2O1 | i | i | + | i
Oc1ccccc1CNc1ccc2c(c1)ncn2C1CCCCC1 | + | i | i | i
O=C(O)CNS(=O)(=O)c1cc(Cl)c(Cl)cc1Cl | + | + | + | i
O=C1NC(=O)c2cc(Nc3ccc(F)cc3)c(Nc3ccc(F)cc3)cc21 | i | + | i | i
CO[C@H]1/C=C\O[C@@]2(C)Oc3c(C)c(O)c4c(O)c(c(/C=N/N5CCN(C)CC5)c(O)c4c3C2=O)NC(=O)/C(C)=C\C=C[C@H](C)[C@H](O)[C@@H](C)[C@@H](O)[C@@H](C)[C@H](OC(C)=O)[C@@H]1C | i | i | i | i
O=C(O)CCCC(=O)Nc1ccc(Br)cc1C(=O)O | + | i | + | i
COC(=O)c1ccc(NC(=O)CSc2nnc(-c3cccc(Cl)c3)n2C)cc1 | i | i | i | i
COc1ccc(S(=O)(=O)N(C)C[C@@H]2Oc3ccc(NC(=O)Nc4ccc(C(F)(F)F)cc4)cc3CC(=O)N([C@@H](C)CO)C[C@H]2C)cc1 | i | i | i | i
C[C@H]1CN([C@@H](C)CO)C(=O)c2cc(NC(=O)NC3CCCCC3)ccc2O[C@H]1CN(C)S(=O)(=O)c1ccc(Cl)cc1 | i | i | i | i
CC1OC(O[C@H]2CC[C@@]3(C)C(CC[C@]4(C)C3CC=C3C5CC(C)(C)CC[C@]5(C(=O)OC5OC(CO)C(OC6OC(CO)C(O)C(O)C6O)C(O)C5O)CC[C@]34C)C2(C)C)C(O)C(O)C1OC1OCC(O)(COC2OCC(O)C(OC3OCC(OC4OCC(O)(CO)C4O)C(O)C3O)C2O)C1O (stereo partly specified) | i | i | i | i
SMILES | c-Myc SMM | mut p53 SMM | NFkB binder | STAT3 SMM
C[C@@H]1CCCCO[C@H](CN(C)S(=O)(=O)c2ccccc2)[C@H](C)CN([C@@H](C)CO)C(=O)c2cc(NS(C)(=O)=O)ccc2O1 | i | i | i | i
C[C@@H]1CCCCO[C@H](CN(C)C(=O)Nc2ccc(C(F)(F)F)cc2)[C@H](C)CN([C@@H](C)CO)C(=O)c2cc(NS(C)(=O)=O)ccc2O1 | i | i | i | +
COC(=O)c1c(NC(=O)CC2Nc3cccc4cccc(c34)NC2=O)sc(C)c1C (stereo unspecified) | + | i | i | i
C=C[C@@]1(C)CC(=O)[C@]2(O)[C@@]3(C)[C@@H](O)CCC(C)(C)[C@@H]3[C@H](O)[C@H](OC(=O)CCCN3CCN(C)CC3)[C@@]2(C)O1 | i | i | i | i
CC(C)NC(=O)N(C)C[C@@H]1OCCCC[C@@H](C)Oc2ccc(NC(=O)c3ccncc3)cc2C(=O)N([C@H](C)CO)C[C@H]1C | + | i | + | i
Cc1nnc(SCC(=O)Nc2cccc(I)c2)s1 | i | i | i | i
C[C@@H]1CN([C@@H](C)CO)C(=O)c2cc(NC(=O)CCCN(C)C)ccc2O[C@H]1CN(C)Cc1ccncc1 | i | i | i | i
Cc1noc(C)c1NC(=O)Nc1ccc2c(c1)CC(=O)N([C@H](C)CO)C[C@H](C)[C@@H](CN(C)S(=O)(=O)c1cn(C)cn1)O2 | i | i | i | i
